# Laboratory results taken from PubChem BioAssay.
# Values without a mark were called inactive.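 How the source made its calls, unless noted: active means compounds killing one labelled cell type while sparing the other, by normalised counts and ratio limits, not self-fluorescent; inactive means the rest.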
# Assay: modulation of C. elegans fzo-1 (AID 1259413; call rule not given here;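 further: fzo-1 mutant C. elegans worms in liquid wells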)
# Conditions: C. elegans fzo-1 modulator screen, mean read-out; hits give high values
row,Structure (SMILES),mean signal
1,CCOC(=O)C1=C(C)NC(C)=C(C(=O)OC)C1c1cccc(Cl)c1Cl (stereo unspecified),217
2,O=C(NCCN1CCOCC1)c1ccc(Cl)cc1,247
3,CCOc1cc(CC(=O)N[C@@H](CC(C)C)c2ccccc2N2CCCCC2)ccc1C(=O)O,247
4,COCCCC/C(=N\OCCN)c1ccc(C(F)(F)F)cc1,245
5,COc1ccccc1N1CCN(CC(O)COc2cccc3ccccc23)CC1 (stereo unspecified),202
6,CC(C)NCC(O)COc1ccc(CCOCC2CC2)cc1 (stereo unspecified),281
7,COc1cc2nc(N3CCN(C(=O)C4CCCO4)CC3)nc(N)c2cc1OC (stereo unspecified),236
8,c1cnc(N2CCN(Cc3ccc4c(c3)OCO4)CC2)nc1,255
9,CCOC(=O)c1ncn2c1CN(C)C(=O)c1cc(F)ccc1-2,276
10,CC(C)NCC(O)COc1ccc(COCCOC(C)C)cc1 (stereo unspecified),229
11,CN1CCC(=C2c3ccccc3C=Cc3ccccc32)CC1,251
12,Cc1ncc([N+](=O)[O-])n1CC(O)CCl (stereo unspecified),246
13,CCc1oc2ccccc2c1C(=O)c1cc(Br)c(O)c(Br)c1,252
14,O=C(CCNNC(=O)c1ccncc1)NCc1ccccc1,273
15,Oc1ccc(C2CNCCc3c2cc(O)c(O)c3Cl)cc1 (stereo unspecified),286
16,O=C1CC2(CCCC2)CC(=O)N1CCCCN1CCN(c2ncccn2)CC1,228
17,Cc1cccc(C)c1OCC(C)N (stereo unspecified),227
18,CN1CCC(=C2c3ccccc3CC(=O)c3sccc32)CC1,231
19,CCC1=C(C)CN(C(=O)NCCc2ccc(S(=O)(=O)NC(=O)NC3CCC(C)CC3)cc2)C1=O (stereo unspecified),255

row,Structure (SMILES),mean signal
1,Nc1nc2c(ncn2CCC(CO)CO)c(=O)[nH]1,282
2,Cn1nnc2c(C(N)=O)ncn2c1=O,230
3,Nc1ccc(O)c(C(=O)O)c1,261
4,CC1CCN(CCCC(=O)c2ccc(F)cc2)CC1,246
5,COC(=O)C1=C(C)NC(C)=C(C(=O)OC(C)C)C1c1cccc2nonc12 (stereo unspecified),273
6,OCCOCCN1CCN(C2=Nc3ccccc3Sc3ccccc32)CC1,248
7,Nc1nc(N)nc(-c2cc(Cl)ccc2Cl)n1,297
8,CCc1c2c(nc3ccc(OC(=O)N4CCC(N5CCCCC5)CC4)cc13)-c1cc3c(c(=O)n1C2)COC(=O)[C@]3(O)CC,270
9,COc1ccc(C2CNC(=O)C2)cc1OC1CCCC1 (stereo unspecified),251
10,CN1CCCCC1CCN1c2ccccc2Sc2ccc(S(C)=O)cc21 (stereo unspecified),243
11,O=C(O)/C=C/c1ccc(Cn2ccnc2)cc1,275
12,COc1ccc2nc(S(=O)Cc3ncc(C)c(OC)c3C)[nH]c2c1 (stereo unspecified),241
13,CCN1CCCC1CNC(=O)c1cc(S(=O)(=O)CC)c(N)cc1OC (stereo unspecified),235
14,CCOC(=O)OC(C)OC1=C(C(=O)Nc2ccccn2)N(C)S(=O)(=O)c2ccccc21 (stereo unspecified),259
15,O=C(NCCO[N+](=O)[O-])c1cccnc1,264
16,CC[N+](C)(CC)CCOC(=O)C(O)(c1ccccc1)C1CCCCC1 (stereo unspecified),260
17,CNS(=O)(=O)Cc1ccc2[nH]cc(CCN(C)C)c2c1,224
18,CCc1nn(CCCN2CCN(c3cccc(Cl)c3)CC2)c(=O)n1CCOc1ccccc1,239
19,OCc1cc(C(O)CNCCCCCCOCCCCc2ccccc2)ccc1O (stereo unspecified),253

# Assay: differential killing of epithelial or mesenchymal cells, primary screen, imaging, PC-3E GFP, TEM4-18 mCherry, co-culture (AID 1345086);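 further: normalised mesenchymal count divided by normalised epithelial count so high means epithelial killing; cells exposed to compound for 72 h before imaging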
# Conditions: imaging cell counts, at 1 µM, actives lie on both sides, counts scaled to control wells, 1 = unselective
row,Structure (SMILES),red/green cell ratio (normalised)
1,CCOC(=O)C1=C(C)NC(C)=C(C(=O)OC)C1c1cccc(Cl)c1Cl (stereo unspecified),1.08
2,O=C(NCCN1CCOCC1)c1ccc(Cl)cc1,0.88
3,CCOc1cc(CC(=O)N[C@@H](CC(C)C)c2ccccc2N2CCCCC2)ccc1C(=O)O,0.96
4,COCCCC/C(=N\OCCN)c1ccc(C(F)(F)F)cc1,0.92
5,COc1ccccc1N1CCN(CC(O)COc2cccc3ccccc23)CC1 (stereo unspecified),0.7
6,CC(C)NCC(O)COc1ccc(CCOCC2CC2)cc1 (stereo unspecified),0.81
7,COc1cc2nc(N3CCN(C(=O)C4CCCO4)CC3)nc(N)c2cc1OC (stereo unspecified),0.95
8,c1cnc(N2CCN(Cc3ccc4c(c3)OCO4)CC2)nc1,1.12
9,CCOC(=O)c1ncn2c1CN(C)C(=O)c1cc(F)ccc1-2,0.89
10,CC(C)NCC(O)COc1ccc(COCCOC(C)C)cc1 (stereo unspecified),0.9
11,CN1CCC(=C2c3ccccc3C=Cc3ccccc32)CC1,1.06
12,Cc1ncc([N+](=O)[O-])n1CC(O)CCl (stereo unspecified),1.07
13,CCc1oc2ccccc2c1C(=O)c1cc(Br)c(O)c(Br)c1,0.88
14,O=C(CCNNC(=O)c1ccncc1)NCc1ccccc1,1.02
15,Oc1ccc(C2CNCCc3c2cc(O)c(O)c3Cl)cc1 (stereo unspecified),1.06
16,O=C1CC2(CCCC2)CC(=O)N1CCCCN1CCN(c2ncccn2)CC1,1.04
17,Cc1cccc(C)c1OCC(C)N (stereo unspecified),1.08
18,CN1CCC(=C2c3ccccc3CC(=O)c3sccc32)CC1,0.94
19,CCC1=C(C)CN(C(=O)NCCc2ccc(S(=O)(=O)NC(=O)NC3CCC(C)CC3)cc2)C1=O (stereo unspecified),0.86

row,Structure (SMILES),red/green cell ratio (normalised)
1,Nc1nc2c(ncn2CCC(CO)CO)c(=O)[nH]1,1
2,Cn1nnc2c(C(N)=O)ncn2c1=O,1.08
3,Nc1ccc(O)c(C(=O)O)c1,1.19
4,CC1CCN(CCCC(=O)c2ccc(F)cc2)CC1,0.9
5,COC(=O)C1=C(C)NC(C)=C(C(=O)OC(C)C)C1c1cccc2nonc12 (stereo unspecified),1.19
6,OCCOCCN1CCN(C2=Nc3ccccc3Sc3ccccc32)CC1,0.87
7,Nc1nc(N)nc(-c2cc(Cl)ccc2Cl)n1,1.01
8,CCc1c2c(nc3ccc(OC(=O)N4CCC(N5CCCCC5)CC4)cc13)-c1cc3c(c(=O)n1C2)COC(=O)[C@]3(O)CC,1.07
9,COc1ccc(C2CNC(=O)C2)cc1OC1CCCC1 (stereo unspecified),0.93
10,CN1CCCCC1CCN1c2ccccc2Sc2ccc(S(C)=O)cc21 (stereo unspecified),1.05
11,O=C(O)/C=C/c1ccc(Cn2ccnc2)cc1,1.06
12,COc1ccc2nc(S(=O)Cc3ncc(C)c(OC)c3C)[nH]c2c1 (stereo unspecified),0.98
13,CCN1CCCC1CNC(=O)c1cc(S(=O)(=O)CC)c(N)cc1OC (stereo unspecified),1.01
14,CCOC(=O)OC(C)OC1=C(C(=O)Nc2ccccn2)N(C)S(=O)(=O)c2ccccc21 (stereo unspecified),1.19
15,O=C(NCCO[N+](=O)[O-])c1cccnc1,0.94
16,CC[N+](C)(CC)CCOC(=O)C(O)(c1ccccc1)C1CCCCC1 (stereo unspecified),0.95
17,CNS(=O)(=O)Cc1ccc2[nH]cc(CCN(C)C)c2c1,1.17
18,CCc1nn(CCCN2CCN(c3cccc(Cl)c3)CC2)c(=O)n1CCOc1ccccc1,1.11
19,OCc1cc(C(O)CNCCCCCCOCCCCc2ccccc2)ccc1O (stereo unspecified),1.18
